This is a sample that favours compounds with a hit; in the whole collection about 21% have one here.
Pf growth 48h: P. falciparum growth inhibition at 48 hours (one generation); Potency, µM (highest dose often 28.7 µM), actives largely listed as inhibitors; 310,000 compounds, 5.9% hits; P. falciparum luciferase growth in erythrocytes, 48 h
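Luciferase-expressing parasites in RBCs, 2% Hct / 0.1% parasitemia final; RPMI 1640 + 0.5% Albumax; 37 C, 5% CO2, one generation; luminescence read-out, lower signal = inhibition.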
AMA1-RON2 inh: AMA1-RON2 (P. falciparum) interaction inhibition; AlphaScreen AMA1-biotinylated RON2 peptide binding; Potency, µM (titrated, usually from 58.2 µM), actives largely listed as inhibitors; 360,000 compounds, 0.2% hits; AID 720542; note: nearly all actives have a fitted effect of over 45% in size
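AMA1 (3D7) with his tag at 25 nM final met compounds first, then biotinylated RON2 peptide at 25 nM; detection used donor plus acceptor beads, 10 µg/mL apiece, read by AlphaScreen after 30 min at room temperature.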
Shiga inhibitor: Shiga toxin inhibition; inhibition, % at 38.7 µM; Vero cells, Shiga toxin protein synthesis inhibition reporter; AID 2315; 290,000 compounds, 9.2% hits; in the data active = inhibition mostly above about 28%, no sharp cut-off; inactive = mostly below about 43%
Pf growth 96h: P. falciparum growth inhibition at 96 hours. P. falciparum luciferase reporter growth, 96 h. Potency, µM (top dose mostly 28.7 µM), usual class: inhibitors. 320,000 compounds, 6.9% hits. AID 504834
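Parasite growth measured via integrated firefly luciferase reporter in P. falciparum. Infected erythrocytes at 2% hematocrit, 0.05% parasitemia final were treated 96 hours at 37 C under 5% CO2, and luminescence was read.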
Cycloheximide cs: counter-screen for Shiga toxin inhibitors: cycloheximide protein synthesis inhibition; cell reporter, cycloheximide protein synthesis inhibition counterscreen; max response, %; 300,000 compounds, 12% hits; in the data active = max response mostly above about 13%, no sharp cut-off; inactive = mostly below about 14%; note: read at 38.3 µM for the half of the compounds with a filed dose
HCV inh: blocks hepatitis C virus | Huh7.5.1 HCVcc-Cre infection, luciferase reporter, 44 h | Potency, µM (series often up to 41.8 µM), hits mostly inhibitors | 340,000 compounds, 3.4% hits | AID 651820
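After 44 h co-culture of compound, cells and HCVcc-Cre (~0.5 moi), substrate is added for 15 min at room temperature and luciferase measured over 15 sec. Cells were seeded at 1,000/well and pre-cultured 4 h.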
Each line names hits and unclear results; the compound was inactive in the other large screens. Unless noted, calls come from the whole dose curve; as a rule, active = well fitted curve in the direction sought with a large enough effect; inconclusive = small, poorly fitted or top-dose-only effect, or another doubt; inactive = no such curve, though single readings can be large; an effect the other way counts as inactive or inconclusive.

CC[C@@H](C)C(N)C(=O)O (stereo not given in full)	none (no result: AMA1-RON2 inh, HCV inh)
C=CCOc1ccc(CN(C)C(=O)CNC(=O)c2ccc(-c3ccccc3)cc2)cc1	Pf growth 48h 13µM, HCV inh 11µM
O=C(NC1CCCC1)C(c1cccs1)N(Cc1ccco1)C(=O)Cn1nnc(-c2cccs2)n1 (stereo not given)	Pf growth 48h inconclusive, HCV inh inconclusive
Cc1ccc(OCC(=O)O/N=C(\N)c2ccncc2)c(C)c1	Shiga inhibitor 113.6, Cycloheximide cs 32.8
CCC(c1nnnn1Cc1ccco1)N1CCN(c2cc(Cl)ccc2C)CC1 (stereo not given)	Pf growth 48h inconclusive, Pf growth 96h 1.5µM, HCV inh inconclusive
COCCCN(C(=O)c1ccco1)c1nc(-c2ccc(OC)cc2)cs1	AMA1-RON2 inh inconclusive, Pf growth 96h inconclusive, Cycloheximide cs 13, HCV inh inconclusive
Cc1ccccc1Cn1c2ccccc2c2cnn(CC(=O)N3CCN(c4ccccc4)CC3)c(=O)c21	Pf growth 96h inconclusive (no result: Pf growth 48h)
O=C(O)c1cccc(N/N=C/c2ccc(F)c(F)c2)c1	Shiga inhibitor active, Cycloheximide cs 95
O=C(Nc1c[nH]c(=O)[nH]c1=O)c1cc([N+](=O)[O-])cc([N+](=O)[O-])c1	Pf growth 96h inconclusive
O=C1C=C(c2ccccc2)CO1	none (no result: Pf growth 48h, Shiga inhibitor, Pf growth 96h, Cycloheximide cs)
CCCN1C(=O)/C(=C2/C=Cc3ccccc3N2CC)SC1=S	Pf growth 48h inconclusive, AMA1-RON2 inh 3.2µM
CCOc1ccc(C(=O)Cn2cnc3ccccc3c2=O)cc1	Shiga inhibitor 117, Cycloheximide cs 57
O=C(NC1CCCc2c1cnn2-c1ccc(F)cc1F)c1ccccc1N1CCOCC1 (stereo not given)	Pf growth 48h inconclusive, Pf growth 96h 4.1µM (no result: HCV inh)
Cc1cc(C)c(S(C)(=O)=O)c(NN)n1	none
O=c1[nH][nH]c2c1[C@H](C1CCCC1)O[C@H](CCc1ccccc1)C2	none (no result: Pf growth 48h, Shiga inhibitor, Pf growth 96h, Cycloheximide cs, HCV inh)
COc1ccc(N(C(=O)CNC(=O)c2ccco2)C(C(=O)NC2CCCC2)c2ccncc2)cc1 (stereo not given)	Pf growth 96h 2.6µM
Cc1cc(NC(=O)CS(=O)(=O)c2cn(Cc3ccccc3Cl)c3ccccc23)no1	Pf growth 96h 0.586µM, HCV inh inconclusive
O=C(Nc1cccs1)Nc1c(F)cc(F)cc1Br	none
CC(Oc1ccccc1)C(=O)Nc1nc(-c2ccncc2)cs1 (stereo not given)	none (no result: Shiga inhibitor, Cycloheximide cs)
COc1ccc(-c2cnc(SCC(=O)Nc3nc(C(C)(C)C)cs3)n2Cc2ccco2)cc1	Pf growth 48h 13.1µM, Pf growth 96h inconclusive, HCV inh 4.47µM
CC(=O)c1ccc(N2CCN(S(=O)(=O)c3cc(-c4cc(C)no4)ccc3C(C)C)CC2)cc1	Pf growth 48h 10.4µM, Pf growth 96h inconclusive
CC12CN(C(=O)c3ccccc3Br)CC(C)(CN(C(=O)c3ccccc3Br)C1)C2=O	Pf growth 48h inconclusive
COC(=O)C1=C[C@@H](C(=O)OC)C2C3=C(C(=O)[C@@]2(C)NC(=O)c2ccccc2)[C@H](C)n2c(=O)n(C)c(=O)n2[C@@H]3C1 (stereo not given in full)	none (no result: Pf growth 48h, AMA1-RON2 inh, Pf growth 96h, HCV inh)
CCOC(=O)N1CCN(C2=Nc3cccc4cccc2c34)CC1	Pf growth 48h inconclusive, Pf growth 96h inconclusive
CCOc1ccc(CN(C)CC(=O)NCc2ccccc2Cl)cc1	Shiga inhibitor 36, Pf growth 96h inconclusive
O=C1CC(N2CCN(Cc3ccccc3)CC2)C(=O)N1c1ccccc1 (stereo not given)	none
CC1(OC(=O)C2CCCC2)C(=O)C=C2C=C(c3ccsc3)N(C3CCCCC3)C=C2C1=O (stereo not given)	Pf growth 48h 12µM, Pf growth 96h inconclusive
O=c1cc(-c2ccc(O)cc2)oc2ccc3ccccc3c12	HCV inh 12.6µM (no result: Shiga inhibitor, Cycloheximide cs)
COc1ccccc1/C=C1\N=C(C(C)(C)C)OC1=O	none
O=C(O)c1cc(O)c2c(c1)[C@@H]([C@H]1c3cc(C(=O)O)cc(O)c3C(=O)c3c(O[C@@H]4O[C@H](CO)[C@@H](O)[C@H](O)[C@H]4O)cccc31)c1cccc(O[C@@H]3O[C@H](CO)[C@@H](O)[C@H](O)[C@H]3O)c1C2=O	AMA1-RON2 inh 1.4µM (no result: Pf growth 48h, Shiga inhibitor, Pf growth 96h, Cycloheximide cs)
CCN(CC)C(=N)/C(C#N)=N/Nc1ccc(C)cc1	Shiga inhibitor 87, Cycloheximide cs 44
Cc1c(C(=O)Nc2nc(-c3ccccn3)cs2)oc2ccccc12	Pf growth 48h 6.6µM, Pf growth 96h inconclusive, HCV inh 2.8µM (no result: Shiga inhibitor, Cycloheximide cs)
CC(OC(=O)C1=COCCO1)C(=O)NC(C)c1ccc(Cl)cc1Cl (stereo not given)	none (no result: Shiga inhibitor, Cycloheximide cs)
C/C(=N\NC(=S)Nc1ccc(C)cc1)c1cccc(N)c1	Pf growth 48h inconclusive, Shiga inhibitor 54

Bioassay records from PubChem.
